# Compounds with a hit are over-represented: about 15% of the library has one in this group of screens.
# Pf growth 48h = P. falciparum growth inhibition at 48 hours (one generation) | P. falciparum luciferase growth in erythrocytes, 48 h | Potency, µM (series often up to 28.7 µM), without a hit: top-dose activity change, negative = inhibition, hits mostly inhibitors | hit rate 5.9% among 310,000 | AID 504832; also: potency is read from the fitted curve at half-maximal effect; % is scaled to controls: 0 for no effect and ±100 for the full control effect
#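 First compound was added to culture medium, then infected red cells at 0.1% parasitemia and 2% hematocrit (final). After incubation at 37 C under 5% CO2, luciferase detection reagent was dispensed and light output recorded.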
# Sm TGR block = S. mansoni TGR enzyme inhibition | Q962Y6 | purified TGR, DTNB reduction, TNB absorbance 405 nm | Potency, µM (titrated, usually from 114 µM), inactives show at the top dose activity change, negative = inhibition, hits mostly inhibitors | hit rate 3% among 360,000 | AID 485364; also: potency is read from the fitted curve at half-maximal effect; % is scaled to controls: 0 for no effect and ±100 for the full control effect; nearly all actives have a fitted effect of over 60% in size
#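 First, TGR (20 nM dispensed) and NADPH were mixed with compound. Second, a 15 min room-temperature incubation followed. Third, further NADPH and then DTNB were added to start the reaction. Finally, TNB absorbance was monitored kinetically.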
# HCMV antiviral = blocks human cytomegalovirus replication; HFF cells, HCMV-luciferase reporter, 72 h; stronger effect = lower value; activity change, negative = inhibition, % at 57.5 µM; hit rate 4.5% among 410,000; in the data active = activity change below about -60%; inconclusive = no clear call, values can overlap the other calls; inactive = above about -39%; also: % is scaled to controls: 0 for no effect and ±100 for the full control effect
#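 Two-dose cell screen: HFF monolayers treated with compounds and infected with luciferase-expressing HCMV at 1 PFU/cell, 72 h at 37C, then lysed for luciferase measurement.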
# Pf growth 96h = P. falciparum growth inhibition at 96 hour, primary screen for plastid delayed-death inhibitors; P. falciparum luciferase reporter growth, 96 h; Potency, µM (top dose mostly 28.7 µM), for inactives: top-dose activity change, negative = inhibition, hits mostly inhibitors; hit rate 6.9% among 320,000; also: potency is read from the fitted curve at half-maximal effect; % is scaled to controls: 0 for no effect and ±100 for the full control effect
#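 Two-generation exposure (96 h) targets delayed-death phenotype. Reporter parasites carrying integrated firefly luciferase, in red cells at 2% hematocrit and 0.05% parasitemia final, kept at 37 C, 5% CO2; luminescence loss indicates inhibition.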
# SARS PLP yeast = SARS-CoV PLP inhibition in yeast. Potency, µM (top dose mostly 32.9 µM), for the others: top-dose activity, positive = growth rescue, actives largely listed as activators. S. cerevisiae expressing SARS-CoV PLpro, growth rescue. hit rate 0.19% among 330,000; calls by dose curve; also: potency is read from the fitted curve at half-maximal effect; 0% is about no effect; nearly all actives have a fitted effect of over 55% in size
# HCV inhibitor = blocks hepatitis C virus; Huh7.5.1 HCVcc-Cre infection, luciferase reporter, 44 h; Potency, µM (highest dose often 41.8 µM), for inactives: top-dose activity change, negative = inhibition, usual class: inhibitors; hit rate 3.4% among 340,000; AID 651820; also: potency is read from the fitted curve at half-maximal effect; % is scaled to controls: 0 for no effect and ±100 for the full control effect
#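 Infectious HCVcc-Cre (~0.5 moi) was added to cells just after compound, with cells seeded 4 h earlier at 1,000 per well. Luciferase activity after 44 h culture reported infection; substrate was incubated 15 min at room temperature before reading.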
# Numbers without * were called inactive; ? = inconclusive; · = no result given; [ ] = dose if it differs, or a comment. Unless noted, calls follow the shape of the dose curve; as a rule, active = well fitted curve in the direction sought with a large enough effect; inconclusive = small, poorly fitted or top-dose-only effect, or another doubt; inactive = no such curve, though single readings can be large; an effect the other way counts as inactive or inconclusive.
SMILES,Pf growth 48h,Sm TGR block,HCMV antiviral,Pf growth 96h,SARS PLP yeast,HCV inhibitor
CS(=O)(=O)N(CC(=O)NCc1ccco1)c1ccccc1Cl,10.9%,39.8µM*,16.9,·,3.6%,4.6%
Cc1cccc(C)c1N(CC(=O)NCc1ccccc1)C(=O)c1csnn1,24.1%,-10.0%,-0.7,?,-0.5%,11.8%
O=C(Nc1cccc(Cl)c1)N(CCN1CCOCC1)Cc1cccc(Cl)c1,?,-9.4%,-26.6,37.6%,-29.3%,?
CCCCS(=O)(=O)Nc1ccc(C)cn1,24.4%,-17.2%,55.8,18.0%,-18.0%,5.1%
Cc1c(CCO)c(=O)[nH]n1C(=O)c1ccc(F)cc1,-7.3%,4.4%,?,1.4%,-9.5%,11.2%
CCOC(=O)Cn1c(C)nc2ccccc21,41.9%,-25.6%,-30.5,?,-2.6%,-1.7%
COc1cc(C2NC(=O)NC(C)=C2C(=O)OCc2ccccc2)ccc1O (stereo unspecified),?,-11.7%,16.3,?,7.5%,4.4%
COc1ccc(Cl)cc1NC(=O)Cn1ccn(Cc2ccc(C)cc2)c(=O)c1=O,·,-8.1%,-32.8,·,·,·
C/C=C/COC(=O)c1[nH]c2c(c1C)C(=O)CC(c1ccco1)C2 (stereo unspecified),1.47µM*,50.1µM*,-65.3*,-33.9%,-19.6%,?
CC(=O)N1CCOc2ccc(S(=O)(=O)N3CCC(C(=O)NCc4ccc(Cl)cc4)CC3)cc21,·,·,-14.7,·,·,·
CCN(CC)S(=O)(=O)c1ccc(NC(=O)CN(c2ccc(OC)cc2OC)S(C)(=O)=O)cc1,9.28µM*,0.9%,21.3,-24.9%,-4.6%,-1.0%
Cc1onc(-c2ccccc2Cl)c1C(=O)N(C)C1CCCCC1,·,-3.8%,-65.9*,?,-1.7%,-18.7%
O=C(c1nn2c(C(F)(F)F)cc(-c3ccccc3)nc2c1Cl)N1CCN2CCCC2C1 (stereo unspecified),?,-27.7%,-61.3*,?,-4.5%,11.2µM*
Cc1ccccc1OCCn1cnc2cc([N+](=O)[O-])ccc2c1=O,?,-4.8%,19.9,0.0%,-1.5%,-5.1%
CCn1cc(C(=O)NCc2ccc3c(c2)OCO3)c(=O)c2cc(S(=O)(=O)N(C)C)ccc21,11.7µM*,9.8%,17.2,?,-23.7%,-16.6%
Cc1ccc(CNC(=O)C(C)OC(=O)c2cccs2)cc1 (stereo unspecified),11.0%,0.0%,0.5,?,4.8%,13.6%
COCC(=O)N(C)C[C@H]1N[C@@](C)(C(=O)OC)[C@H]2C(=O)N(C)C(=O)[C@@H]12,·,·,13.0,·,2.3%,-6.0%[8.37 µM]
CCc1cccc(NS(=O)(=O)c2ccc(-n3cccn3)cc2)c1,25.7%,2.9%,-32.6,13.1µM*,-5.3%,-25.7%
CC(=O)c1ccccc1OCC(O)CN1CCN(CCN2C(=O)c3cccc4cccc(c34)C2=O)CC1 (stereo unspecified),?,-2.3%,-64.5*,10.5%,-0.1%,10µM*
COc1ccc(C(=Cc2ccccc2[N+](=O)[O-])C(=O)O)cc1,·,·,10.1,·,·,2.8%
COc1ccc(C)cc1NS(=O)(=O)c1ccc2c(c1)n(C)c(=O)n2C,-8.9%,4.2%,-5.8,5.86µM*,0.3%,7.8%
CCC(Sc1nc(N)c(NC(=O)c2ccc(Br)o2)c(=O)[nH]1)C(=O)O (stereo unspecified),-0.3%,0.0%,-2.0,?,4.0%,3.0%
O=C1c2ccccc2C(=O)N1c1cccc(-c2csc(Nc3ccc4c(c3)OCO4)n2)c1,17.8%,50.1µM*,·,10.4µM*,15.3%,-1.3%
COc1cc(C2c3cc4c(cc3OC(C)(N3CCCC3)C2C)OCO4)cc(OC)c1OC (stereo unspecified),·,·,-68.0*,·,·,?
CCCCC(C(=O)NC(C)(C)C)N(Cc1ccccc1Cl)C(=O)c1snc(C(N)=O)c1N (stereo unspecified),10.4µM*,3.7%,-1.1,86.3%,-2.0%,-18.8%
Cc1oc2ccc(OC(=O)c3cccs3)cc2c1C(=O)OC(C)C,38.0%,-1.4%,-2.9,18.2%,-78.7%,-15.6%
CSc1ccc(CNc2cccc3ccccc23)cc1,·,2.5%,-63.7*,-54.3%,-2.5%,?
C/C(N)=C(/C#N)C(=O)CSc1nc2ccccc2[nH]1,145.7%,-9.8%,94.7,·,-0.9%,-1.9%

# Compound activity deposited in PubChem by National Center for Advancing Translational Sciences (NCATS).
